# Assay outcomes (PubChem BioAssay)
# A selection: hits, their analogues and other compounds. The true share with any hit is near 2.3%.
# Tau FP inhib: blocks human tau fibril formation measured by polarization; 280,000 tested, 0.39% active; P10636; Potency, µM (top dose mostly 57.7 µM), without a hit: at the top dose activity, negative = inhibition, hits mostly inhibitors; AID 1468; K18 P301L tau heparin fibrillization, Alexa594 FP, 6 h; also: potency is read from the fitted curve at half-maximal effect; nearly all actives have a fitted effect of over 55% in size
# Target sequence (P10636 561-689 P618L limits assumed): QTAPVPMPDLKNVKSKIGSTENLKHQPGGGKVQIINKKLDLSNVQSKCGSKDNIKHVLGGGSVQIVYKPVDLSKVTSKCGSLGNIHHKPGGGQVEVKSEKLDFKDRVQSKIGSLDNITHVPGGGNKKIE
#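 Human K18 P301L fragment (15 uM unlabeled plus 0.24 uM Alexa 594-labeled) in 100 mM sodium acetate pH 7 with compound, aggregation induced by 20 uM heparin for 6 hr at 37 C. ThT (30 uM) added for 1 hr, then Alexa 594 FP read.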
# Tau fibril ThT: inhibitors of human tau fibril formation, thioflavin T binding. AID 1460. Potency, µM (doses to about 57.4 µM), for inactives: at the top dose activity, negative = inhibition, most hits filed as inhibitors. recombinant tau K18 P301L, heparin-induced fibrillization, ThT fluorescence. 270,000 tested, 2.1% active; also: potency is read from the fitted curve at half-maximal effect; nearly all actives have a fitted effect of over 55% in size
#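 Heparin-induced (20 uM) aggregation of recombinant human K18 P301L tau, 15 uM unlabeled with 0.24 uM labeled, pH 7 acetate buffer, 6 hr at 37 C with compound. Fibrils quantified by 30 uM ThT fluorescence after 1 hr ambient incubation.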
# Tau fluor counter: counter-screen for tau fibril formation inhibitors; AID 1463; tau K18 P301L (four-repeat tau fragment) Alexa594 fluorescence, heparin fibrillization; 280,000 tested, 0.93% active; Potency, µM (doses to about 57.7 µM), without a hit: at the top dose activity change, negative = decrease; also: potency is read from the fitted curve at half-maximal effect; nearly all actives have a fitted effect of over 55% in size
#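 Human K18 P301L tau (15 uM unlabeled plus 0.24 uM Alexa 594-labeled, final) in 100 mM sodium acetate pH 7 was mixed with compound and 20 uM heparin and incubated 6 hr at 37 C.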
# Coupling enz: coupling enzyme interference in Giardia aldolase counter-screen | coupling enzyme system counterscreen, AmpLite Red fluorescence | 290,000 tested, 0.67% active | activity change, negative = inhibition, % at 58.2 µM, hits read low | AID 2472; in the data active = activity change below about -30%
#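 Counterscreen of the coupled detection system alone, without aldolase: glyceraldehyde-3-phosphate coupling enzymes plus AmpLite Red readout. Compounds at 57.5 uM final, 10 min RT preincubation, 20 min RT reaction, fluorescence 525/598 nm.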
# USP1-UAF1 inh: blocks the human USP1/UAF1 deubiquitinase complex; O94782; recombinant USP1/UAF1, Ub-Rhodamine cleavage fluorescence; Potency, µM (highest dose often 57.1 µM), for inactives: at the top dose activity change, negative = inhibition, actives largely listed as inhibitors; 390,000 tested, 0.23% active; also: potency is read from the fitted curve at half-maximal effect; nearly all actives have a fitted effect of over 60% in size
#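 USP1/UAF1 complex (1 nM) preincubated 15 min at room temperature with compound, then Ub-Rho substrate (150 nM final) added. Kinetic fluorescence at 480/540 nm over 6 reads at 60 s intervals; 50 mM HEPES pH 7.8, 0.5 mM EDTA, 0.1 mg/ml BSA, 1 mM TCEP, 0.01% Tween-20.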
# Starred values were filed as active, the others as inactive; u = inconclusive; x = no result given; [ ] = dose if it differs, or a comment. Unless noted, calls follow the shape of the dose curve; as a rule, active = well fitted curve in the direction sought with a large enough effect; inconclusive = small, poorly fitted or top-dose-only effect, or another doubt; inactive = no such curve, though single readings can be large; an effect the other way counts as inactive or inconclusive. % is scaled to controls: 0 for no effect and ±100 for the full control effect.
SMILES,Tau FP inhib,Tau fibril ThT,Tau fluor counter,Coupling enz,USP1-UAF1 inh
Cc1ccc2c(c1)CCCN2C(=O)Nc1ccc2c(c1)OCO2,7%,u,-19%,-40*,-19%
COc1cccc(NS(=O)(=O)c2ccc3[nH]cc(C(=O)NCCC(C)C)c(=O)c3c2)c1,u,2%,u,-1,-19%
O=C(O)c1cc(N2C(=O)CCC2=O)ccc1Cl,x,x,x,1,-16%
NS(=O)(=O)c1ccc(-c2ccc(C=C3C(=O)c4ccccc4C3=O)o2)cc1,x,x,x,1,-26%
C=CCc1cccc2cc(C(=O)NCCc3c(C)[nH]c4c(C)cccc34)c(=O)oc12,6%,u,u,x,-25%
Cc1ccc(C)c(NC(=O)CSc2nc3nccnc3c(=O)n2CCc2c[nH]c3ccccc23)c1,-4%,-9%,-3%,x,16%
Cc1cccc(-n2cc3c(=O)n(C)c(=O)n(C)c3c2)c1,12%,-6%,-1%,0,-11%
C/C(=N\Nc1nc2ccccc2s1)c1ccc(Br)s1,u,u,11µM*[quencher],-1,-14%
CCCOc1cc2c(C#N)c(N3CCCC3)nc(N)c2c(N)n1,x,x,x,x,28µM*
CCOC(=O)c1ccc(Nc2ncccc2[N+](=O)[O-])cc1,-3%,2.2µM*,-29%,0,-1%
CCOCCCNC(=O)/C(C#N)=C/c1ccc(Cl)c([N+](=O)[O-])c1,5%,u,-26%,1,-6%
CCN(CCCNC(=O)c1cc2cc3cc(OC)ccc3nc2s1)c1cccc(C)c1,9%,u,4µM*[quencher],x,u
Cc1ccc(NC(=O)CN(C)C(=O)CSc2nnc(NC(C)C)s2)cc1,x,x,x,x,1%
CCOC(=O)c1ccc(CN(Cc2ccc(C)cc2)S(=O)(=O)c2ccc(NC(C)=O)cc2)cc1,11µM*,4%,u,x,-1%
O=C(/C=C/c1cccs1)c1ccc(NC(=O)c2cccc(Br)c2)cc1,u,7.1µM*,u,0,-19%
CN(CC(=O)Nc1cccc(C(F)(F)F)c1)S(=O)(=O)c1ccc2[nH]c3c(c2c1)CCCC3,u,-8%,25µM*[quencher],x,-12%
CCC1=NN2C(=N)/C(=C\c3ccc(SCc4ccco4)o3)C(=O)N=C2S1,6%,10µM*,-29%,4,-9%
O=C(O)CN1C(=O)/C(=C/c2ccc(N3CCCCC3)o2)SC1=S,u,16µM*,-3%,-14,u
CC(=O)N1C(=O)C2(C(C#N)=C(N)Oc3c2c(C)nn3-c2ccccc2)c2ccccc21 (centres undefined),u,28µM*,u,-27,-14%
CCc1ccc(NC(=O)Cn2c(=O)n(-c3ccccc3)c(=O)c3ccc(C(=O)NCc4ccc5c(c4)OCO5)cc32)cc1,u,12%,-17%,x,-13%
O=C(CCCN1C(=O)/C(=C\c2cccs2)SC1=S)Nc1ccc(C(=O)O)cc1,-1%,u,-24%,1,-9%
Cn1ncc(Cl)c1C(=O)N/N=C/c1cccc(OC2CSC2)c1,-5%,1%,-5%,-40*,-11%
CCCN1C(=O)/C(=C/c2ccc(N3CCCC3)c(C)c2)NC1=S,u,u,8.9µM*[quencher],7,40%
C=CCN1C(=O)/C(=C2\SC(N3CCOCC3)=NC2=O)c2cc(Br)ccc21,9%,16µM*,-27%,1,-2%
O=S1(=O)N=C(N/N=C/c2ccccn2)c2ccccc21,-1%,-13%,-2%,-32*,1%
O=c1oc2cc(O)ccc2c2ccccc12,0%,-10%,-17%,-4,-5%
